# In publication PMC5540273 (PLoS ONE, 2017):
# Assays:
# Conditions in all cases: concentration: 1 μM, replicates: in singlicate; n = 1
# CSF1R = system: CSF1R
# CSK = system: CSK
# CSNK1A1L = system: CSNK1A1L
# CSNK1A1 = system: CSNK1A1
# CSNK1D = system: CSNK1D
# CSNK1E = system: CSNK1E
# CSNK1G1 = system: CSNK1G1
# CSNK1G2 = system: CSNK1G2
# CSNK1G3 = system: CSNK1G3
# CSNK2A1 = system: CSNK2A1
# CSNK2A2 = system: CSNK2A2
# CTK = system: T1, CTK
# T1 construct: gene MATK
# DAPK1 = system: DAPK1
# DAPK2 = system: DAPK2
# DAPK3 = system: DAPK3
# DCAMKL1 = system: T2, DCAMKL1
# T2 construct: gene DCLK1
# DCAMKL2 = system: T3, DCAMKL2
# T3 construct: gene DCLK2
# DCAMKL3 = system: T4, DCAMKL3
# T4 construct: gene DCLK3
# DDR1 = system: DDR1
# DDR2 = system: DDR2
# 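Further: KINOMEscan kinase panel screen.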
SMILES,%Inh (CSF1R),%Inh (CSK),%Inh (CSNK1A1L),%Inh (CSNK1A1),%Inh (CSNK1D),%Inh (CSNK1E),%Inh (CSNK1G1),%Inh (CSNK1G2),%Inh (CSNK1G3),%Inh (CSNK2A1),%Inh (CSNK2A2),%Inh (CTK),%Inh (DAPK1),%Inh (DAPK2),%Inh (DAPK3),%Inh (DCAMKL1),%Inh (DCAMKL2),%Inh (DCAMKL3),%Inh (DDR1),%Inh (DDR2)
Cc1nn2c(=O)cc(N3CCOCC3)nc2n1Cc1cccc(Cl)c1Cl [GSK2342769],13%,0%,22%,0%,4%,22%,0%,0%,9%,16%,5%,0%,27%,21%,64%,0%,0%,7%,25%,0%
CCS(=O)(=O)c1ccc(OC)c(Nc2ncc(-c3ccc(F)cc3)o2)c1.Cl [GW591947],0%,0%,0%,0%,18%,40%,13%,0%,8%,0%,17%,0%,0%,0%,15%,9%,0%,6%,0%,4%
COc1cc2ncn(-c3cc(OCCCc4ccccc4)c(C(N)=O)s3)c2cc1OC [GSK205189],0%,0%,5%,23%,1%,2%,1%,2%,21%,0%,3%,0%,0%,26%,0%,0%,17%,1%,2%,3%
O=C(Nc1n[nH]c2nc(-c3ccccc3)c(Br)cc12)C1CC1 [SB-708998],0%,0%,0%,6%,0%,0%,10%,2%,15%,6%,4%,0%,0%,0%,0%,0%,0%,0%,23%,9%
CN(C)c1cc(-c2ccc3c(N)n[nH]c3c2)nc(N)n1 [GSK2219329],2%,0%,0%,0%,25%,27%,0%,2%,16%,0%,11%,0%,0%,0%,0%,9%,0%,0%,0%,0%
CCCC(=O)Nc1n[nH]c2ncc(-c3cccc4ccccc34)cc12 [SB-642057],26%,0%,2%,0%,37%,19%,4%,0%,1%,0%,0%,0%,20%,0%,24%,18%,0%,11%,3%,0%
O=C(Nc1n[nH]c2nc(-c3ccccc3)c(Cl)cc12)C1CC1 [SB-734909],28%,0%,0%,0%,0%,11%,0%,0%,0%,31%,34%,27%,9%,0%,0%,16%,18%,8%,17%,18%
COc1cc2ncn(-c3cc(OCc4ccc(S(C)(=O)=O)cc4)c(C(N)=O)s3)c2cc1OC [GW869979],0%,0%,0%,0%,0%,13%,0%,10%,3%,19%,0%,15%,0%,0%,9%,1%,19%,0%,20%,2%
Cc1ccc(Oc2ccc(Nc3ncnc4cc[nH]c34)cc2C)cn1,5%,20%,11%,8%,0%,0%,12%,13%,0%,32%,13%,29%,0%,0%,0%,0%,0%,0%,0%,0%
COc1ccc(CNC(=O)NC2CCN(c3ccnc(Nc4ccc(F)cc4)n3)C2)cc1 (stereo not shown) [GSK1379706],16%,5%,12%,25%,29%,15%,21%,0%,23%,4%,12%,0%,0%,14%,30%,14%,60%,2%,8%,63%
Nc1nc(-c2ccccc2F)c(-c2ccnc3ccccc23)s1 [GW560459],0%,0%,7%,72%,66%,51%,13%,1%,25%,0%,0%,0%,0%,0%,13%,12%,1%,1%,7%,34%
